Screens (PubChem)
Hits are enriched below; roughly 1.8% of the tested compounds scored in any of these assays.
MIN6 prolif = inducers of beta-cell replication in MIN6 cells. AID 2380. MIN6 cells proliferation, ATPlite luminescence, 48 h; cells starved in 0.2% serum; 100% = growth in 10% serum. proliferation, % at 10 µM. 330,000 tested, 0.29% active;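 active = compounds whose signal lies at least 3.5 SD above the mean of all wells on their plate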;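 also: 0% = DMSO-treated cells in low-serum medium and 100% = 10% serum control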
APOBEC3G inh = inhibitors of human APOBEC3G DNA deaminase | recombinant A3G, ssDNA deamination FAM/TAMRA fluorescence | 330,000 tested, 0.28% active | AID 493012 | inhibition, % at 20 µM | Q9HC16;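 active = inhibition of at least 40% at 20 µM, with no more than 30% in the related APOBEC3A deaminase screen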;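 also: plate controls were DMSO wells with A3G for no effect and wells lacking A3G enzyme for full effect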
VLA-4 inh = inhibition in a human VLA-4 binding assay | P13612 | VLA-4 expressing cells, ligand binding flow cytometry | AID 2557 | 330,000 tested, 0.2% active | inhibition, % (about 7 µM as worked out from the volumes in the protocol); in the data active = inhibition above about 50%
A3A deaminase = blocks human APOBEC3A ssDNA deamination; P31941; recombinant A3A, FAM/TAMRA ssDNA deamination fluorescence; inhibition, % at 20 µM; 330,000 tested, 0.41% active;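 active = at least 40% inhibition at 20 µM here, with at most 30% in a related deaminase screen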;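 also: plate controls were A3A with DMSO for no effect and wells lacking A3A enzyme for full effect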
NRP1-CendR mod = modulators of CendR peptide binding to human neuropilin-1; 360,000 tested, 0.85% active; O14786; FAM-RPARPAR peptide binding to NRP-1, fluorescence polarization; inhibition, % at 25 µM;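 active = inhibition or corrected inhibition above about 18%, plus a signal ratio from 0.5 to 1.5, limit read from the data, passing the limit was not always enough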
Target sequence (O14786 whole entry, looked up): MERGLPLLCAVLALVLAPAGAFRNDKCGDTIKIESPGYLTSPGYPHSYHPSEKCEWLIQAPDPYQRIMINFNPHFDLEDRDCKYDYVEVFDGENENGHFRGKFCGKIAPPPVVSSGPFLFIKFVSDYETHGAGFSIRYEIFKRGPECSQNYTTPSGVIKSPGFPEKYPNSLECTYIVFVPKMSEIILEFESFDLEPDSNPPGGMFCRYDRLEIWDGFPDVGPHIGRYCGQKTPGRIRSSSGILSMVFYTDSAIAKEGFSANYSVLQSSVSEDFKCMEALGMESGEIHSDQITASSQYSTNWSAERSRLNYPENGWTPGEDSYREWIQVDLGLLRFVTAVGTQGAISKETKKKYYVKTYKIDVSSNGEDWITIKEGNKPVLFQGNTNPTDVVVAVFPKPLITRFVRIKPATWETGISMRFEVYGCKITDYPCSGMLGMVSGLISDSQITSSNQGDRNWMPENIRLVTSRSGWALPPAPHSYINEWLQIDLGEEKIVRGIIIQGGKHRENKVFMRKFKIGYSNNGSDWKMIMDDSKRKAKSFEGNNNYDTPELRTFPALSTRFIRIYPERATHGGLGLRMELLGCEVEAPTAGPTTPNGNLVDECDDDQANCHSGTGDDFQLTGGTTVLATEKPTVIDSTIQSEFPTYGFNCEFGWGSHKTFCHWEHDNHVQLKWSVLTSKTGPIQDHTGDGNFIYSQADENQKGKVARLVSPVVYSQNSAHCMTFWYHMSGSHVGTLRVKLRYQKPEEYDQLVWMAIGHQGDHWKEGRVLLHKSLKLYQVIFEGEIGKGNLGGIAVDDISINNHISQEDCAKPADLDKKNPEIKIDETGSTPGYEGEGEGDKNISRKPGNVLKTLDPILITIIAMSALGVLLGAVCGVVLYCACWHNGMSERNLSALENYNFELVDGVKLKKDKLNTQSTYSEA
APOBEC3G confirm = confirmation of human APOBEC3G DNA deaminase inhibitors; shares compounds with APOBEC3G inh; recombinant A3G ssDNA deaminase, UDG/FAM-TAMRA fluorescence; inhibition, % at 20 µM; 890 tested, 72% active;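 active = inhibition reaching a set limit in any replicate at 20 µM, the limit being 80% of the first screen's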
UDG ctr A3G = counter-screen for APOBEC3G inhibitors: E. coli UDG | shares compounds with APOBEC3G inh | UDG counterscreen, FAM/TAMRA oligo fluorescence | inhibition, % at 20 µM | 710 tested, under 10 active | AID 504715;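 active = compounds giving 40% or more inhibition at 20 µM in any one of the three replicates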;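 also: plate controls were DMSO wells with UDG and oligo for no effect and DMSO wells lacking both for full effect; inhibitors lower the FAM signal released by uracil excision and alkaline cleavage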
The depositor's hits bear a star; nt = no result given.

SMILES	MIN6 prolif	APOBEC3G inh	VLA-4 inh	A3A deaminase	NRP1-CendR mod	APOBEC3G confirm	UDG ctr A3G
CS(=O)(=O)C1=NN2C(=N)/C(=C\c3ccc(OC(=O)c4ccco4)cc3)C(=O)N=C2S1	4	62*	20	0	-39	-1	-6
CC(C)(C)n1nc2c(c1NC(=O)COc1ccc(Cl)cc1)CS(=O)(=O)C2	2	-10	14	4	-4	nt	nt
Cc1ccc(Nc2nnns2)cc1	-4	41*	1	2	5	27*	-4
Cc1ccc(-c2csc3n[nH]c(=S)n23)cc1	-2	60*	-1	-5	6	82*	-1
Nc1ccccc1-c1nnc(SCC(=O)Nc2ccccc2OC(F)F)[nH]c1=O	0	-8	3	-1	0	nt	nt
O=[N+]([O-])c1ccc(/C=N/n2c(-c3cccnc3)n[nH]c2=S)cc1	2	63*	8	-6	0	62*	-3
O=C1c2ccccc2C(=O)c2c1cccc2N1CCCC1	nt	nt	-14	nt	12	nt	nt
CC(=O)/C(=N/Nc1ccccc1C)N1CCOCC1	5	41*	2	0	-1	36*	0
CCCc1cc(-c2n[nH]c(=S)n2CC)cs1	0	43*	5	-5	4	79*	-5
CC(C)OC(=O)CSc1nnc(-c2ccc(C(C)(C)C)cc2)n1N	3	42*	-12	3	4	28	nt
O=[N+]([O-])c1cccc(/C=N/n2c(-c3cccnc3)n[nH]c2=S)c1	-1	69*	-13	1	3	74*	3
Cn1c(C(=O)N[C@@H](Cc2ccccc2)C(=O)O)cc2cc(F)ccc21	-3	43*	-3	-1	-4	-2	2
CC1CCN(CCCNC(=O)CN2C(=O)CSc3ccc(S(=O)(=O)N4CCOCC4)cc32)CC1	2	-3	14	0	9	nt	nt
Clc1ccc(Oc2cnc3ccccc3n2)cc1	0	-1	30	0	-15	nt	nt
Cc1ccc(S(=O)(=O)NNc2ccccc2)cc1	-3	68*	-6	4	0	66*	nt
CCOC(=O)C1(C)CCCN(C(=O)c2snnc2C)C1 (centres undefined)	nt	nt	nt	nt	-4	nt	nt
COc1ccc(C(=S)N2CCOCC2)cc1OC(=O)c1ccc(C)cc1	1	-10	5	-4	6	nt	nt
c1ccc2c(c1)nnn2Cc1nnc2sc(-c3ccc4c(c3)OCCO4)nn12	-1	39	10	3	11	nt	nt
COc1ccc(/C=N/n2c(-c3cc(C)[nH]n3)n[nH]c2=S)cc1	3	46*	1	-6	8	91*	-3
NC(=O)CSc1nc2cc(S(=O)(=O)N3CCOCC3)ccc2o1	-3	43*	5	3	12	24*	-2
C/C=C/c1ccc(OCC(=O)Nc2cc(OC)c(OC)c(OC)c2)c(OC)c1	-2	-1	-1	0	-1	nt	nt
COc1ccccc1C(=O)NCCN=C1NS(=O)(=O)c2ccccc21	-5	-11	13	-2	5	nt	nt
CCn1c(-c2ccc(Cl)cc2)n[nH]c1=S	-3	54*	3	-2	0	80*	1
COC(=O)C=C1CCC2C3CCC4=CC(=O)CCC4(C)C3C(=O)CC12C (centres undefined)	nt	nt	nt	nt	19	nt	nt
CC12CCC(=O)C=C1CCC1C2CCC2(C)C1CC1C3C(=O)N(Cc4ccccc4)C(=O)C3CC(=O)C12 (centres undefined)	nt	nt	nt	nt	-8	nt	nt
COc1ccc(/C=N/n2c(-c3n[nH]c4c3CCC4)n[nH]c2=S)c(OC)c1OC	1	49*	-4	-5	-6	82*	-3
O=C(CNc1cc(S(=O)(=O)N2CCOCC2)ccc1N1CCOCC1)Nc1cccc(C(F)(F)F)c1	-4	41*	3	2	-3	3	nt
COc1ccc(N2C(=O)CS(=O)C(c3ccccc3)C2=O)cc1 (centres undefined)	-4	54*	0	-4	14	90*	-4
COc1ccc(-c2n[nH]c(=S)n2/N=C/c2cccn2C)cc1	-3	37	9	-4	13	nt	nt
